# Data from the supplement of paper PMC8728848.
# About 410 targets per protein were measured; listed, in parts, are those with the strongest signals and a random draw of the rest.
# B1: SLLPI (Mus musculus), Q9D9X8 (protein)
# chain: MGICMSMYTQVLVPVDADGDHHILWSRFYERWGSCFNPCAGLVNCLPPHSSALYLCHRMEARSRAPRRQLCPPGITWLALAYLLSCLLASSKAKVFSRCELAKEMHDFGLDGYRGYNLADWVCLAYYTSGFNTNAVDHEADGSTNNGIFQISSRRWCRTLASNGPNLCRIYCTDLLNNDLKDSIVCAMKIVQEPLGLGYWEAWRHHCQGRDLSDWVDGCDF
# What was measured:
# Experiment in all cases: glycan array binding signal (z-score within array); higher = stronger binding
# Settings in all cases: glycan notation: IUPAC condensed, linker removed
# [1] = biological target: Fuc(a1-2)Gal(b1-3)GalNAc(b1-3)Gal
# Summary of the method: (§1)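 The binding signal is a Z-score computed within each array and averaged over linkers. Arrays of the same protein sequence at different concentrations or buffers were also averaged together. Data originate from 3228 arrays in the Consortium for Functional Glycomics database, kept only where the protein sequence was available.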
# Fuc(a1-2)Gal(b1-4)GlcNAc = biological target: Fuc(a1-2)Gal(b1-4)GlcNAc
# Summary of the method: as §1
# [2] = biological target: Fuc(a1-2)Gal(b1-4)GlcNAc(b1-3)Gal(b1-4)GlcNAc
# Summary of the method: as §1
# [3] = biological target: Fuc(a1-2)Gal(b1-4)GlcNAc6S
# Summary of the method: as §1
# [4] = biological target: Fuc(a1-2)[Gal(a1-3)]Gal(b1-3)GlcNAc
# Summary of the method: as §1
# [5] = biological target: Fuc(a1-3)[Gal3S(b1-4)]GlcNAc6S
# Summary of the method: as §1
# Gal(b1-2)Gal = biological target: Gal(b1-2)Gal
# Summary of the method: as §1
# [6] = biological target: Gal(b1-3)GlcNAc(b1-2)Man(a1-3)[Gal(b1-3)GlcNAc(b1-2)Man(a1-6)]Man(b1-4)GlcNAc(b1-4)GlcNAc
# Summary of the method: as §1
# [7] = biological target: Gal(b1-3)[Fuc(a1-4)]GlcNAc(b1-3)Gal(b1-4)[Fuc(a1-3)]GlcNAc
# Summary of the method: as §1
# [8] = biological target: Gal(b1-4)GlcNAc(b1-3)[GlcNAc(b1-6)]Gal(b1-4)GlcNAc
# Summary of the method: as §1
# Gal3S(b1-3)GlcNAc = biological target: Gal3S(b1-3)GlcNAc
# Summary of the method: as §1
# Gal3S(b1-4)Glc6S = biological target: Gal3S(b1-4)Glc6S
# Summary of the method: as §1
# [9] = biological target: Gal3S(b1-4)[Fuc(a1-3)]Glc
# Summary of the method: as §1
# [10] = biological target: GlcNAc(b1-3)Gal(b1-3)GalNAc
# Summary of the method: as §1
# [11] = biological target: GlcNAc(b1-4)GlcNAc(b1-4)GlcNAc
# Summary of the method: as §1
# [12] = biological target: GlcNAc(b1-4)GlcNAc(b1-4)GlcNAc(b1-4)GlcNAc(b1-4)GlcNAc
# Summary of the method: as §1
# [13] = biological target: Man(a1-2)Man(a1-2)Man(a1-3)Man
# Summary of the method: as §1
# [14] = biological target: Man(a1-2)Man(a1-3)[Man(a1-2)Man(a1-6)]Man(a1-6)[Man(a1-2)Man(a1-2)Man(a1-3)]Man(b1-4)GlcNAc(b1-4)GlcNAc
# Summary of the method: as §1
# [15] = biological target: Man(a1-2)Man(a1-3)[Man(a1-6)]Man(a1-6)[Man(a1-2)Man(a1-3)]Man(b1-4)GlcNAc(b1-4)GlcNAc
# Summary of the method: as §1
# [16] = biological target: Neu5Ac(a2-3)Gal(b1-4)[Fuc(a1-3)]GlcNAc(b1-6)[Gal(b1-3)]GalNAc
# Summary of the method: as §1
# [17] = biological target: Neu5Ac(a2-6)Gal(b1-4)GlcNAc6S
# Summary of the method: as §1
binder,measurement,setting,value
B1,glycan array binding signal (z-score),[1],0.084
same,glycan array binding signal (z-score),Fuc(a1-2)Gal(b1-4)GlcNAc,-0.019
same,glycan array binding signal (z-score),[2],-0.448
same,glycan array binding signal (z-score),[3],0.445
same,glycan array binding signal (z-score),[4],-0.779
same,glycan array binding signal (z-score),[5],3.34
same,glycan array binding signal (z-score),Gal(b1-2)Gal,0.362
same,glycan array binding signal (z-score),[6],-0.288
same,glycan array binding signal (z-score),[7],-0.236
same,glycan array binding signal (z-score),[8],-0.03
same,glycan array binding signal (z-score),Gal3S(b1-3)GlcNAc,3.28
same,glycan array binding signal (z-score),Gal3S(b1-4)Glc6S,3.45
same,glycan array binding signal (z-score),[9],1.15
same,glycan array binding signal (z-score),[10],3.21
same,glycan array binding signal (z-score),[11],1.92
same,glycan array binding signal (z-score),[12],-0.401
same,glycan array binding signal (z-score),[13],-0.502
same,glycan array binding signal (z-score),[14],-0.652
same,glycan array binding signal (z-score),[15],0.317
same,glycan array binding signal (z-score),[16],-0.335
same,glycan array binding signal (z-score),[17],3.29
